The values below come from PubChem BioAssay (NCI).

The panel holds about 79,000 compounds, 15% with a hit somewhere; the sample as a whole holds those more often. A number with no mark means an inactive call. The source made the active and inactive calls. Cut-off read from the data, not from the text of the source: active = growth inhibition above about 70%; inactive = the rest.

A short description of assay [1]: NCI Yeast Anticancer Drug Screen. Data for the rad50 strain (AID 155).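 Note: 0% = growth of vehicle-only cultures of the same strain.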 Conditions: S. cerevisiae rad50 strain growth inhibition, active compounds read high. A digest of the protocol: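 Inhibition values express reduced yeast growth in compound-treated cultures relative to vehicle-treated controls.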
Assay [2] is described as follows: NCI Yeast Anticancer Drug Screen. Data for the mec2-1 strain (AID 157). Conditions: S. cerevisiae mec2-1 strain, active compounds read high. A digest of the protocol:
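Using mec2-1 yeast: add compound, measure growth, express inhibition versus vehicle-treated cultures.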

A short description of assay [3]: NCI Yeast Anticancer Drug Screen. Data for the sgs1 mgt1 strain (AID 161).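 Note: 0% = growth of cultures given vehicle only.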 Conditions: S. cerevisiae sgs1 mgt1 strain, active compounds read high. A digest of the protocol: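 This yeast growth screen uses a strain with defined DNA-repair lesions; compound-treated growth is compared with vehicle-treated growth.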
Assay [4] is described as follows: NCI Yeast Anticancer Drug Screen. Data for the cln2 rad14 strain (AID 165).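 Note: 0% = growth equal to vehicle treated cultures.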 Conditions: S. cerevisiae cln2 rad14 strain, active compounds read high. The essentials:
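Yeast strain cln2 rad14, bearing defects in cell cycle control and DNA repair, serves as the test system; values reflect growth inhibition compared with vehicle.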

Assay [5] in a line: NCI Yeast Anticancer Drug Screen. Data for the bub3 strain (AID 167). To be noted: S. cerevisiae bub3 mutant strain, active compounds read high. The essentials:
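Steps: expose the mutant yeast strain to compound; grow alongside vehicle-treated cultures; measure growth; express inhibition against the vehicle cultures.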

Assay [6] is described as follows: NCI Yeast Anticancer Drug Screen. Data for the mlh1 rad18 strain (AID 175). To be noted: S. cerevisiae mlh1 rad18 strain growth inhibition, active compounds read high. The essentials: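 Steps: expose repair-defective yeast to compound; measure growth; express inhibition against vehicle-treated controls.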
[7] abbreviates: at 5.0 µM (retest, dose inferred, filed as 0.5).
Setting [8] is: at 50.0 µM (retest, dose inferred, filed as 5.0).

Turning to `N#CC1CCCC(Cc2ccccc2)(c2ccccc2)C1=O` (configuration not stated), the growth inhibition in assay [1] (setting [7]) was -4%; in assay [1] (setting [8]) it was 93% (active); in assay [1] (at 50.0 µM), 98.8% (active); in assay [2] (setting [7]), -3%; in assay [2] (setting [8]), 95% (active); in assay [2] (at 50.0 µM), 98.1% (active). For the same compound, the growth inhibition in assay [3] (setting [7]) was -2%; in assay [3] (setting [8]), 95% (active); in assay [3] (at 50.0 µM) it was 98.3% (active); in assay [4] (setting [7]), -1%; in assay [4] (setting [8]), 70% (active); in assay [4] (at 50.0 µM) it was 95% (active). The growth inhibition was 10% in assay [5] (setting [7]); 96% (active) in assay [5] (setting [8]); 98.7% (active) in assay [5] (at 50.0 µM); -6% in assay [6] (setting [7]); 96% (active) in assay [6] (setting [8]); 97.6% (active) in assay [6] (at 50.0 µM).
Consider `CN(C)c1ccc(N=Nc2ccc3c4c(cccc24)-c2ccccc2-3)cc1`, for which the growth inhibition is 26% in assay [1] (setting [7]); 94% (active) in assay [1] (setting [8]); 96.5% (active) in assay [1] (at 50.0 µM); -4% in assay [2] (setting [7]); 96% (active) in assay [2] (setting [8]); 97.5% (active) in assay [2] (at 50.0 µM). Also, the growth inhibition was 3% in assay [3] (setting [7]); 96% (active) in assay [3] (setting [8]); 97.4% (active) in assay [3] (at 50.0 µM); -1% in assay [4] (setting [7]); 97% (active) in assay [4] (setting [8]); 95.8% (active) in assay [4] (at 50.0 µM). In addition, the growth inhibition in assay [5] (setting [7]) was 0%; in assay [5] (setting [8]) it was 95% (active); in assay [5] (at 50.0 µM), 97% (active); in assay [6] (setting [7]), -1%; in assay [6] (setting [8]), 95% (active); in assay [6] (at 50.0 µM), 97% (active).
Take `CC(C)=NNc1ncnc2nc[nH]c12`: the growth inhibition in assay [1] (setting [7]) was 11%; in assay [1] (setting [8]), 3%; in assay [1] (at 50.0 µM) it was 12.5%; in assay [2] (setting [7]), -1%; in assay [2] (setting [8]), -11%; in assay [2] (at 50.0 µM) it was 19.1%. Further, the growth inhibition is -4% in assay [3] (setting [7]); -13% in assay [3] (setting [8]); -28.8% in assay [3] (at 50.0 µM); 4% in assay [4] (setting [7]); -3% in assay [4] (setting [8]); 25.6% in assay [4] (at 50.0 µM). Further, the growth inhibition was 5% in assay [5] (setting [7]); 2% in assay [5] (setting [8]); 6.9% in assay [5] (at 50.0 µM); -14% in assay [6] (setting [7]); 3% in assay [6] (setting [8]); -7.5% in assay [6] (at 50.0 µM).
As for `C/C(=N/NC(=S)Nc1ccccc1Cl)c1ccccn1`, the growth inhibition in assay [1] (setting [7]) was -1%; in assay [1] (setting [8]) it was 19%; in assay [1] (at 50.0 µM) it was 70.4% (active); in assay [2] (setting [7]) it was -30%; in assay [2] (setting [8]), 11%; in assay [2] (at 50.0 µM), 50.1%. The growth inhibition in assay [3] (setting [7]) was -51%; in assay [3] (setting [8]) it was 22%; in assay [3] (at 50.0 µM), 81.3% (active); in assay [4] (setting [7]) it was 3%; in assay [4] (setting [8]), 5%; in assay [4] (at 50.0 µM), 78.3% (active). The growth inhibition in assay [5] (setting [7]) is -37%; in assay [5] (setting [8]), 17%; in assay [5] (at 50.0 µM), 56.2%; in assay [6] (setting [7]) it was -21%; in assay [6] (setting [8]) it was 20%; in assay [6] (at 50.0 µM) it was 77.2% (active).
On to `CCCCCCCCC1N(C)CCCN1C`, for which the growth inhibition in assay [1] (setting [7]) is -76%; in assay [1] (setting [8]), 97% (active); in assay [1] (at 50.0 µM) it was 99.5% (active); in assay [2] (setting [7]) it was -51%; in assay [2] (setting [8]) it was 98% (active); in assay [2] (at 50.0 µM), 99.6% (active). The growth inhibition in assay [3] (setting [7]) was -37%; in assay [3] (setting [8]), 98% (active); in assay [3] (at 50.0 µM), 49%; in assay [4] (setting [7]), -56%; in assay [4] (setting [8]), 98% (active); in assay [4] (at 50.0 µM), 98.3% (active). Further, the growth inhibition in assay [5] (setting [7]) was -52%; in assay [5] (setting [8]) it was 98% (active); in assay [5] (at 50.0 µM), 99% (active); in assay [6] (setting [7]), -102%; in assay [6] (setting [8]), 98% (active); in assay [6] (at 50.0 µM), 99.5% (active).
Take `Cc1ccc(NC(=O)CCc2nnc(N)n2N)cc1`: the growth inhibition was -2% in assay [1] (setting [7]); -5% in assay [1] (setting [8]); -3.55% in assay [1] (at 50.0 µM); -1% in assay [2] (setting [7]); 4% in assay [2] (setting [8]); 96.5% (active) in assay [2] (at 50.0 µM). For the same compound, the growth inhibition in assay [3] (setting [7]) was -6%; in assay [3] (setting [8]), 0%; in assay [3] (at 50.0 µM) it was 97.5% (active); in assay [4] (setting [7]) it was 0%; in assay [4] (setting [8]), 5%; in assay [4] (at 50.0 µM), 93.2% (active). The growth inhibition in assay [5] (setting [7]) was 4%; in assay [5] (setting [8]), 7%; in assay [5] (at 50.0 µM) it was 95% (active); in assay [6] (setting [7]), -4%; in assay [6] (setting [8]), -1%; in assay [6] (at 50.0 µM), 97.2% (active).
In the case of `COC(=O)c1cc(/C=C/c2ccccc2)on1`, the growth inhibition in assay [1] (setting [7]) is -3%; in assay [1] (setting [8]), 3%; in assay [1] (at 50.0 µM), -3.75%; in assay [2] (setting [7]), 5%; in assay [2] (setting [8]), 1%; in assay [2] (at 50.0 µM) it was 0.55%. Moreover, the growth inhibition in assay [3] (setting [7]) was 2%; in assay [3] (setting [8]) it was 8%; in assay [3] (at 50.0 µM) it was 10.5%; in assay [4] (setting [7]), -4%; in assay [4] (setting [8]), -14%; in assay [4] (at 50.0 µM), 82.2% (active). The growth inhibition was 6% in assay [5] (setting [7]); 14% in assay [5] (setting [8]); 2.75% in assay [5] (at 50.0 µM); -3% in assay [6] (setting [7]); 2% in assay [6] (setting [8]); -9.55% in assay [6] (at 50.0 µM).
On to `Brc1cc2c(c(Br)c1Br)C(Br)(Br)C(c1ccccc1)=N2`, for which the growth inhibition in assay [1] (setting [7]) is 6%; in assay [1] (setting [8]), 80% (active); in assay [1] (at 50.0 µM), 73.3% (active); in assay [2] (setting [7]) it was 10%; in assay [2] (setting [8]), 85% (active); in assay [2] (at 50.0 µM), 58.1%. The growth inhibition in assay [3] (setting [7]) is 25%; in assay [3] (setting [8]) it was 85% (active); in assay [3] (at 50.0 µM), 78.6% (active); in assay [4] (setting [7]), 3%; in assay [4] (setting [8]) it was 32%; in assay [4] (at 50.0 µM), 60.4%. Also, the growth inhibition in assay [5] (setting [7]) was 1%; in assay [5] (setting [8]) it was 90% (active); in assay [5] (at 50.0 µM), 27.6%; in assay [6] (setting [7]), 13%; in assay [6] (setting [8]), 89% (active); in assay [6] (at 50.0 µM), 75.3% (active).
As to `FC(F)(F)c1nc(Cl)nc2nc[nH]c12`, the growth inhibition was 3% in assay [1] (setting [7]); -9% in assay [1] (setting [8]); 26.4% in assay [1] (at 50.0 µM); -7% in assay [2] (setting [7]); -2% in assay [2] (setting [8]); 6.1% in assay [2] (at 50.0 µM). Moreover, the growth inhibition in assay [3] (setting [7]) was -3%; in assay [3] (setting [8]), -10%; in assay [3] (at 50.0 µM), -31.4%; in assay [4] (setting [7]), -3%; in assay [4] (setting [8]) it was 0%; in assay [4] (at 50.0 µM) it was 17.4%. Further, the growth inhibition was -1% in assay [5] (setting [7]); 4% in assay [5] (setting [8]); -21.7% in assay [5] (at 50.0 µM); 0% in assay [6] (setting [7]); -8% in assay [6] (setting [8]); -4.75% in assay [6] (at 50.0 µM).
